Cruzain inh Det: cruzain (T. cruzi) inhibition with detergent. 0.43% of 200,000 active. purified cruzain, Z-FR-AMC fluorescence, 0.01% Triton. P25779. Potency, µM, hits mostly inhibitors. AID 1478; further: nearly all actives have a fitted effect of over 40% in size
Target sequence (P25779 123-467 limits assumed): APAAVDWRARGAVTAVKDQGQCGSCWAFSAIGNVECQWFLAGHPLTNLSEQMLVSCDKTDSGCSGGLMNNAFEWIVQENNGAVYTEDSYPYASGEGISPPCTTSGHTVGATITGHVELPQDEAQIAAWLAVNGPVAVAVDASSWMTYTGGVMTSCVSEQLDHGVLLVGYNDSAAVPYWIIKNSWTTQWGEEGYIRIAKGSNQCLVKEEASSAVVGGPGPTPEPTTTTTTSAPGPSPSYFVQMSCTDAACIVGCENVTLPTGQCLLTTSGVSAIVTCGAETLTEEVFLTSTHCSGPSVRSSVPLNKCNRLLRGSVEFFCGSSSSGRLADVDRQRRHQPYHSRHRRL
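Cruzain (1.5 nM) preincubated 15 min at RT with compound in 100 mM sodium acetate pH 5.5, 5 mM DTT, 0.01% Triton X-100. Reaction started with 2 uM Z-FR-AMC; AMC fluorescence (ex 360/em 450 nm) change over 60 s gave rate.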
Cruzain inh noDet: blocks cruzain activity in detergent-free assay. purified cruzain, Z-FR-AMC fluorescence, no detergent. Potency, µM, usual class: inhibitors. 2.3% of 200,000 active. AID 1476; further: nearly all actives have a fitted effect of over 40% in size
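Detergent-free condition (0.00005% Triton X-100) in acetate buffer pH 5.5 with DTT. 1.5 nM enzyme and compound were pre-mixed 15 min, then 2 uM Z-FR-AMC substrate added; reaction progress from fluorescence change between first and third reads (60 s).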
Each line names hits and unclear results; the compound was inactive in the other large screens. Only some compounds are listed: those with a hit (about 2.6% of all), similar ones and a draw of the others. The call rests on the fitted dose curve; in most records, active means well fitted curve in the direction sought with a large enough effect; inconclusive means small, poorly fitted or top-dose-only effect, or another doubt; inactive means no such curve, though single readings can be large; an effect the other way counts as inactive or inconclusive.

CSCCC(NS(=O)(=O)c1ccc2c(c1)oc(=O)n2C)C(=O)NCc1ccc(F)cc1 (stereo not given)	none
CCc1cccc(NC(=O)CSc2nc3ccsc3c(=O)n2CC)c1	none
COCCn1c(=O)c(-c2ccc(Cl)cc2)nc2cnc(OCc3ccccc3)nc21	none
COc1ccccc1Nc1nc(-c2ccccc2)c(CC(=O)O)s1	Cruzain inh noDet 25µM
C[C@@H]1[C@H](C)CC[C@@]2(C(=O)O)CC[C@]3(C)C(=CC[C@H]4[C@@]5(C)CC[C@@H](O)C(C)(C)[C@@H]5CC[C@@]43C)[C@@H]12	none
O=C(Nc1ccc(F)cc1)C(c1ccccc1)N1CCN(S(=O)(=O)c2ccc3ccccc3c2)CC1 (stereo not given)	Cruzain inh noDet inconclusive
Cn1c(=O)c(-c2ccc(Cl)cc2)nc2cncnc21	none
Cc1ccc(C(=O)NCc2ccc3c(c2)OCO3)cc1S(=O)(=O)N1CCOCC1	none
NC(=O)c1ccc(NC(=O)COC(=O)c2cccc(Oc3ccccc3)c2)cc1	Cruzain inh noDet 16µM
Cc1cc(C)c(-c2cc(NC(=O)CSc3nncn3C)n(-c3ccccc3)n2)cc1C	Cruzain inh noDet inconclusive
O=c1[nH]c(/C(Cl)=C/c2c(F)cccc2Cl)nc2cc(Cl)ccc12	Cruzain inh noDet inconclusive
CCc1cccc(C)c1NC(=O)Cn1nc(C)c2nn(-c3ccc(Cl)cc3)c(C)c2c1=O	Cruzain inh noDet inconclusive
CN(C)S(=O)(=O)c1cccc(NC(=O)c2cc(-c3cccs3)nc3ccccc23)c1	Cruzain inh noDet 16µM
COc1ccc(-c2oc3ncn4nc(Cc5ccccc5)nc4c3c2-c2ccc(OC)cc2)cc1	Cruzain inh noDet 10µM
O=C(OCc1nc2scc(-c3ccccc3)c2c(=O)[nH]1)c1cc([N+](=O)[O-])ccc1Cl	Cruzain inh noDet inconclusive
Cc1ccc(NC(=O)Cn2c(=O)c3cc(Cl)ccc3n3nncc23)cc1	none
CSc1cccc(NC(=O)c2cccc(N3CCCS3(=O)=O)c2)c1	none
Cc1ccc(S(=O)(=O)c2cn(CC(=O)Nc3ccccc3)c3cc4c(cc3c2=O)OCO4)cc1	Cruzain inh noDet 1µM
CCOC(=O)c1cc2c(=O)n3ccccc3nc2n(CC2CCCO2)c1=NC(=O)c1cc(C)cc(C)c1 (stereo not given)	none
CCOC(=O)c1c(NC(C)=O)sc2c(O)cccc12	none
Oc1ccccc1/C=N/Nc1ccnc(SCc2ccccc2)n1	Cruzain inh noDet 20µM
CC(S)C(=O)NCC(=O)O (stereo not given)	none
CCCn1c(=N)c(C(=O)NCc2cccnc2)cc2c(=O)n3cc(C)ccc3nc21	none
COc1ccccc1-n1c(SCc2cc(=O)oc3cc(O)ccc23)nc2ccccc2c1=O	Cruzain inh noDet 25µM
CCOc1ccccc1-n1c(SCC(=O)Nc2ccc(CC)cc2)nc2n[nH]c(C)c2c1=N	Cruzain inh noDet 6.3µM
COc1ccccc1CNc1nc(-c2ccoc2)nc2ccccc12	Cruzain inh noDet 25.1µM
COc1ccc(C2Nc3ccccc3C(=O)N2Cc2ccco2)cc1CN1C(=O)c2ccccc2C1=O (stereo not given)	Cruzain inh noDet inconclusive
O=C(CN1C(=O)C2(SCC(=O)N2c2cccc(Cl)c2)c2ccccc21)NCc1ccccc1 (stereo not given)	none
CCOC(=O)c1c(NC(=O)CSc2nnc(-c3c[nH]c4ccccc34)n2CCOC)sc2c1CCCCC2	none
Clc1ccc(/C=N/Nc2nnc(Cl)c3ccccc23)cc1	Cruzain inh noDet 25.1µM
CN1CCN(c2ncc3nc(-c4cc(F)cc(F)c4)c(=O)n(C4CC4)c3n2)CC1	Cruzain inh noDet inconclusive
CCOc1ccc(NC(=O)CS(=O)(=O)Cc2nc(-c3ccc(C)cc3)oc2C)cc1	none
Nc1nc(N)c2nn(-c3ccc(C(=O)O)cc3)nc2n1	none
COc1cc(Sc2ccc(C)cc2)c(OC)cc1N	Cruzain inh noDet 16µM
CCOC(=O)c1nn(-c2cccc(Cl)c2)c2nc(Nc3ccccc3)cc(=O)n12	Cruzain inh noDet inconclusive
Cc1ccc(Cl)cc1NC(=O)CCCn1c(=O)c2cccn2c2ccccc21	none
COc1ccc(C(=O)Nc2cc(Cl)ccc2Cl)c(OC)n1	none
CCc1ccccc1NC(=O)c1nnn(-c2ccc(F)cc2)c1C	none
O=C(/C(=C(/[O-])c1ccccc1)[n+]1ccccc1)c1ccc([N+](=O)[O-])cc1	none
O=C(Nc1nccs1)c1cc2c(s1)-c1ccccc1OC2	Cruzain inh noDet inconclusive
CCOC(=O)c1sc(NC(=O)Nc2ccccc2F)nc1C	none
COc1ccc(-c2ccc(C#N)c(OC(=O)c3c(Cl)cccc3Cl)n2)cc1	Cruzain inh Det 28µM, Cruzain inh noDet inconclusive
CCCCCCN(C(=O)CCCCCN1C(=O)NC(c2ccc3ccccc3c2)C(C(=O)OCc2ccccc2)=C1C)C(C(=O)NCCCC)c1ccc(OCC(=O)OC)c(C(=O)OC)c1 (stereo not given)	none
COC(=O)c1c(NC(=O)COc2ccc(OC)cc2)sc2c1CCC(C)C2 (stereo not given)	none
Cc1ccc(C(=O)c2cn(Cc3cccc(F)c3)c3nc(C)ccc3c2=O)cc1	Cruzain inh noDet inconclusive
Cc1ccc(C)c(NC(=O)c2cnn(-c3ccc(F)cc3F)c2C2CCNCC2)c1	none
CCc1ccc(CNC(=O)c2cnc3sc4cc(OC)ccc4n3c2=O)cc1	none
COc1ccccc1Nc1nc(-c2sc(NC(=O)c3ccco3)nc2C)cs1	Cruzain inh noDet inconclusive
COc1ccccc1NS(=O)(=O)c1cc(NC(=O)c2cccs2)ccc1N1CCCCC1	Cruzain inh noDet 10µM
O=C=Nc1ccc(Cc2ccc(N=C=O)cc2)cc1	Cruzain inh noDet 16µM
Cc1ccc(O)c(NC(=O)c2cc3nc4c(c(C(F)(F)F)n3n2)CCc2ccccc2-4)c1	Cruzain inh noDet 10µM
Cc1c(C)n(Cc2ccccc2)c2ccc(C(=O)NCCc3ccccc3Cl)cc12	Cruzain inh noDet 25µM
CC(C)c1ccc(-c2c(C#N)c(N)nc(SCC(=O)N3CCCCC3)c2C#N)cc1	Cruzain inh noDet 25µM
Cc1ccc(NC(=O)N2CCN(Cc3nc4ccc(C)cc4o3)CC2)cc1	Cruzain inh noDet inconclusive
O=C(CSc1nc(-c2ccccc2)nc2c1CCCC2)c1ccc(F)cc1	none
COc1ccc(C2NC(=O)c3sc(=S)n(-c4ccccc4)c3N2)cc1 (stereo not given)	Cruzain inh noDet 25µM
COC(=O)c1scc(-c2ccc(C)cc2)c1S(=O)(=O)Nc1cc(C)ccc1OC	Cruzain inh noDet inconclusive
Cc1nc(NC(=O)c2ccco2)sc1-c1csc(Nc2ccc(Cl)cc2)n1	Cruzain inh noDet 13µM
C=C(C)[C@@H]1CCC2(C(=O)O)CC[C@]3(C)[C@H](CC[C@@H]4[C@@]5(C)CCC(=O)C(C)(C)[C@@H]5CC[C@]43C)[C@@H]12 (stereo not given in full)	Cruzain inh noDet 5µM
O=C=Nc1ccc(Cc2ccc(N=C=O)cc2)cc1 (tested in a mixture with another compound)	none
CC1C(=O)Nc2ccc(S(=O)(=O)NCc3ccc(N(C)C)cc3)cc2NC1=O (stereo not given)	Cruzain inh noDet inconclusive
Cc1csc(NC(=O)/C=C/c2ccc3c(c2)OCO3)n1	none
CC(CC(=O)NCc1ccc(Cl)cc1)CC1=NS(=O)(=O)c2ccccc2N1 (stereo not given)	none
CCCN1CCN(c2ncnc3sc(C(=O)Nc4c(C)cc(C)cc4C)c(C)c23)CC1	none
CCc1ccc(NC(=O)C(CC)Sc2nc3cc4c(cc3c(=O)n2Cc2ccco2)OCO4)cc1 (stereo not given)	Cruzain inh noDet 25µM
